# Results: ChEMBL document CHEMBL1961873, “Compounds: GSK PKIS; Assays: Nanosyn kinase panel” (2012)
# Experiments:
# [1] = molecular target: Serine/threonine-protein kinase MRCK alpha (Homo sapiens) (UniProt Q5VT25); conditions: at 0.1 µM
# [2] = molecular target: Serine/threonine-protein kinase MRCK alpha (Homo sapiens) (UniProt Q5VT25); conditions: at 1 µM
# [3] = molecular target: Serine/threonine-protein kinase MRCK beta (Homo sapiens) (UniProt Q9Y5S2); conditions: at 0.1 µM
# [4] = molecular target: Serine/threonine-protein kinase MRCK beta (Homo sapiens) (UniProt Q9Y5S2); conditions: at 1 µM
# [5] = molecular target: Ribosomal protein S6 kinase alpha-5 (Homo sapiens) (UniProt O75582); conditions: at 0.1 µM
# Chain of Ribosomal protein S6 kinase alpha-5 (Homo sapiens) (O75582 whole entry, looked up): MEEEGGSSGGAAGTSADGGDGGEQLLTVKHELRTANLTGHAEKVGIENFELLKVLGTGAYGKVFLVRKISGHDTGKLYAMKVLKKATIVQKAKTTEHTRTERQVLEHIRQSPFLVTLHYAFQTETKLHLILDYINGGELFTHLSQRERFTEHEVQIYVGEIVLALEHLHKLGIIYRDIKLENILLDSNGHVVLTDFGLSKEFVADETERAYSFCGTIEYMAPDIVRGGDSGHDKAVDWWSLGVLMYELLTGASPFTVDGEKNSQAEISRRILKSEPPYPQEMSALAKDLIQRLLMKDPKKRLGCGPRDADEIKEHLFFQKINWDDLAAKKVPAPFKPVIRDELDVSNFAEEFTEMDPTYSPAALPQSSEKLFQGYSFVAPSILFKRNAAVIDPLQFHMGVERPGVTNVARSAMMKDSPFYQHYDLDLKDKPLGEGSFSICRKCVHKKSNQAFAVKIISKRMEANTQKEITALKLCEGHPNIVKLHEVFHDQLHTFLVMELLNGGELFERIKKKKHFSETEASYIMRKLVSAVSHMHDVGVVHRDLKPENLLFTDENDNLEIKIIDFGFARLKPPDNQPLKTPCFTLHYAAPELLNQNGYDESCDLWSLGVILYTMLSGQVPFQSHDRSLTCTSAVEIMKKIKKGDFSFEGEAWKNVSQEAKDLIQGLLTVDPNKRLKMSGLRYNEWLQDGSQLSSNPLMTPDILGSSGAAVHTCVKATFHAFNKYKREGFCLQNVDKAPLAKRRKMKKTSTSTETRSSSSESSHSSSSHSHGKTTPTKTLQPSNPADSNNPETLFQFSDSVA
# [6] = molecular target: Ribosomal protein S6 kinase alpha-5 (Homo sapiens) (UniProt O75582); conditions: at 1 µM
# [7] = molecular target: Ribosomal protein S6 kinase alpha-4 (Homo sapiens) (UniProt O75676); conditions: at 0.1 µM
# Chain of Ribosomal protein S6 kinase alpha-4 (Homo sapiens) (O75676 whole entry, looked up): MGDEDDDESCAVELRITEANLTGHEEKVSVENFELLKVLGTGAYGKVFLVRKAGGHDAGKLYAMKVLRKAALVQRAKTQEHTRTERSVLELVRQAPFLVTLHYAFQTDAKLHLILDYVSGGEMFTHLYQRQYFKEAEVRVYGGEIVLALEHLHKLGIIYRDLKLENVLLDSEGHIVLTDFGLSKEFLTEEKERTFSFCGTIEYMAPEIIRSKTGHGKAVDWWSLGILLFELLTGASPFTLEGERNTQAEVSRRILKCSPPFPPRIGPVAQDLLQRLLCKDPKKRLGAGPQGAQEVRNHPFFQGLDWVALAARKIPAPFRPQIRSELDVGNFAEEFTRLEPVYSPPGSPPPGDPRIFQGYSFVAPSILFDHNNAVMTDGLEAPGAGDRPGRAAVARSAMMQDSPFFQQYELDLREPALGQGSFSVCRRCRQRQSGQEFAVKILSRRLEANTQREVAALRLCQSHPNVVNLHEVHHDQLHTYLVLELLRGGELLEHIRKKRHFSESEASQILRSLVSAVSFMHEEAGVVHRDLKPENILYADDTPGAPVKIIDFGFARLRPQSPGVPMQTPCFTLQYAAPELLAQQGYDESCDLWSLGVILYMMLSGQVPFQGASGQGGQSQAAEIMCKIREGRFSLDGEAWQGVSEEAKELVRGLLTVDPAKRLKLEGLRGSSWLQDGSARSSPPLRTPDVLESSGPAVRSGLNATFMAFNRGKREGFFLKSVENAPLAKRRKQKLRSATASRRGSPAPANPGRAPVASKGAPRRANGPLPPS
# [8] = molecular target: Ribosomal protein S6 kinase alpha-4 (Homo sapiens) (UniProt O75676); conditions: at 1 µM
# [9] = molecular target: Ribosomal protein S6 kinase beta-1 (Homo sapiens) (UniProt P23443); conditions: at 0.1 µM
# [10] = molecular target: Ribosomal protein S6 kinase beta-1 (Homo sapiens) (UniProt P23443); conditions: at 1 µM
# [11] = molecular target: T1, 3-phosphoinositide-dependent protein kinase 1 (Homo sapiens) (UniProt O15530); conditions: at 0.1 µM;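 further: values are mean inhibition of PDK1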
# T1 sequence (whole entry): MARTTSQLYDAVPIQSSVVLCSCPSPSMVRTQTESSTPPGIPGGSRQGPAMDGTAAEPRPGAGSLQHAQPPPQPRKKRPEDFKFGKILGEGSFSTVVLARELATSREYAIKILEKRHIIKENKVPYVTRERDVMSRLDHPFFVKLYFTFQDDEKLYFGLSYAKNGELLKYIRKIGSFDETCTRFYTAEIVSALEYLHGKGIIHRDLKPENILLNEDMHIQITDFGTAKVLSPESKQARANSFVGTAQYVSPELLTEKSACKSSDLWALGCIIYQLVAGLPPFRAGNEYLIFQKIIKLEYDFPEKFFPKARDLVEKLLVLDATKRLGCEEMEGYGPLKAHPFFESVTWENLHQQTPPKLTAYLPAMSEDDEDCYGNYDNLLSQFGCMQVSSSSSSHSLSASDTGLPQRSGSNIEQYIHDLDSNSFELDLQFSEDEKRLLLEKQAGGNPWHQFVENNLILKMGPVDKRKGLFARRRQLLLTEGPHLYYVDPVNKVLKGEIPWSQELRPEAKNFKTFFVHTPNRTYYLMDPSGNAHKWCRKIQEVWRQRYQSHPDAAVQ
# [12] = molecular target: cAMP-dependent protein kinase catalytic subunit alpha (Homo sapiens) (UniProt P17612); conditions: at 0.1 µM
# [13] = molecular target: cAMP-dependent protein kinase catalytic subunit alpha (Homo sapiens) (UniProt P17612); conditions: at 1 µM
# [14] = molecular target: Protein kinase C alpha type (Homo sapiens) (UniProt P17252); conditions: at 0.1 µM
# [15] = molecular target: Protein kinase C alpha type (Homo sapiens) (UniProt P17252); conditions: at 1 µM
# [16] = molecular target: Protein kinase C beta type (Homo sapiens) (UniProt P05771); conditions: at 0.1 µM
# Chain of Protein kinase C beta type (Homo sapiens) (P05771 2-671 limits assumed): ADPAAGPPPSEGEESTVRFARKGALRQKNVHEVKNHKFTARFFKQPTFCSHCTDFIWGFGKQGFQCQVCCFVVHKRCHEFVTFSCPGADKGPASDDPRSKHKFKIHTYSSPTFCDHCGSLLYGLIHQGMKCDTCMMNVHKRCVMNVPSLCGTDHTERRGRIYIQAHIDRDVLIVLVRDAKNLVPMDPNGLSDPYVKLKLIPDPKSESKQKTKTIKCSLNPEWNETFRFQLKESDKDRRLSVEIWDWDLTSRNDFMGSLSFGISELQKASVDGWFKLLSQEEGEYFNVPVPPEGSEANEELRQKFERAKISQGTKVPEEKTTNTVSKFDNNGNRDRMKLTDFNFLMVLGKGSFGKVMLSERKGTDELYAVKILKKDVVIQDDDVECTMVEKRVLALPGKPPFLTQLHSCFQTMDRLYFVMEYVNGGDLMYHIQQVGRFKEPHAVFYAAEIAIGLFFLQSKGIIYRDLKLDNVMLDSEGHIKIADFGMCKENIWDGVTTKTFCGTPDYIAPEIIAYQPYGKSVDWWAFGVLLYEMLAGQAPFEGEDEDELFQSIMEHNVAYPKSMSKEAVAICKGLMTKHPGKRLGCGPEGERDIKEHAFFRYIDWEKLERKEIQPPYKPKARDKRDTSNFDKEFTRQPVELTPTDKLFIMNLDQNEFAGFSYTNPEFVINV
# [17] = molecular target: Protein kinase C beta type (Homo sapiens) (UniProt P05771); conditions: at 1 µM
# [18] = molecular target: Protein kinase C eta type (Homo sapiens) (UniProt P24723); conditions: at 0.1 µM
# Chain of Protein kinase C eta type (Homo sapiens) (P24723 whole entry): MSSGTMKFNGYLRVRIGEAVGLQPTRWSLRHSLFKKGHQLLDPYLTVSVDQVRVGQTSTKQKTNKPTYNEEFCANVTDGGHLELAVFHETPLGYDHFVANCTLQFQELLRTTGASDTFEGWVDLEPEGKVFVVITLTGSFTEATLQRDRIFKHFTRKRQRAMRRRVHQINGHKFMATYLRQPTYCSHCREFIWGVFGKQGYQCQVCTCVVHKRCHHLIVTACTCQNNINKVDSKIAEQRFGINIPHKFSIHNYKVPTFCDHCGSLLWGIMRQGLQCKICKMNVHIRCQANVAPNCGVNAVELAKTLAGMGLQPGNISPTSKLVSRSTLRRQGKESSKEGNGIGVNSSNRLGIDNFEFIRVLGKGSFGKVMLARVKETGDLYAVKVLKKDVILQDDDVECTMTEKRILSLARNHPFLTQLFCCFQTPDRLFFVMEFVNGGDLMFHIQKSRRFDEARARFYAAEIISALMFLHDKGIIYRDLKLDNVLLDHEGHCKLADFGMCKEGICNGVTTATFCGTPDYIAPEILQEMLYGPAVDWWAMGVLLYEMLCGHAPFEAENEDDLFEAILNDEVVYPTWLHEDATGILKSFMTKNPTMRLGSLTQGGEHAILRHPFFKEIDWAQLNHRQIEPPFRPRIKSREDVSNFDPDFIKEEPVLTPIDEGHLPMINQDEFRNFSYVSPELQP
# [19] = molecular target: Protein kinase C eta type (Homo sapiens) (UniProt P24723); conditions: at 1 µM
# [20] = molecular target: Protein kinase C gamma type (Homo sapiens) (UniProt P05129); conditions: at 0.1 µM;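 further: values are mean percent inhibition of PKC gamma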
# Chain of Serine/threonine-protein kinase MRCK alpha (Homo sapiens) (Q5VT25 whole entry): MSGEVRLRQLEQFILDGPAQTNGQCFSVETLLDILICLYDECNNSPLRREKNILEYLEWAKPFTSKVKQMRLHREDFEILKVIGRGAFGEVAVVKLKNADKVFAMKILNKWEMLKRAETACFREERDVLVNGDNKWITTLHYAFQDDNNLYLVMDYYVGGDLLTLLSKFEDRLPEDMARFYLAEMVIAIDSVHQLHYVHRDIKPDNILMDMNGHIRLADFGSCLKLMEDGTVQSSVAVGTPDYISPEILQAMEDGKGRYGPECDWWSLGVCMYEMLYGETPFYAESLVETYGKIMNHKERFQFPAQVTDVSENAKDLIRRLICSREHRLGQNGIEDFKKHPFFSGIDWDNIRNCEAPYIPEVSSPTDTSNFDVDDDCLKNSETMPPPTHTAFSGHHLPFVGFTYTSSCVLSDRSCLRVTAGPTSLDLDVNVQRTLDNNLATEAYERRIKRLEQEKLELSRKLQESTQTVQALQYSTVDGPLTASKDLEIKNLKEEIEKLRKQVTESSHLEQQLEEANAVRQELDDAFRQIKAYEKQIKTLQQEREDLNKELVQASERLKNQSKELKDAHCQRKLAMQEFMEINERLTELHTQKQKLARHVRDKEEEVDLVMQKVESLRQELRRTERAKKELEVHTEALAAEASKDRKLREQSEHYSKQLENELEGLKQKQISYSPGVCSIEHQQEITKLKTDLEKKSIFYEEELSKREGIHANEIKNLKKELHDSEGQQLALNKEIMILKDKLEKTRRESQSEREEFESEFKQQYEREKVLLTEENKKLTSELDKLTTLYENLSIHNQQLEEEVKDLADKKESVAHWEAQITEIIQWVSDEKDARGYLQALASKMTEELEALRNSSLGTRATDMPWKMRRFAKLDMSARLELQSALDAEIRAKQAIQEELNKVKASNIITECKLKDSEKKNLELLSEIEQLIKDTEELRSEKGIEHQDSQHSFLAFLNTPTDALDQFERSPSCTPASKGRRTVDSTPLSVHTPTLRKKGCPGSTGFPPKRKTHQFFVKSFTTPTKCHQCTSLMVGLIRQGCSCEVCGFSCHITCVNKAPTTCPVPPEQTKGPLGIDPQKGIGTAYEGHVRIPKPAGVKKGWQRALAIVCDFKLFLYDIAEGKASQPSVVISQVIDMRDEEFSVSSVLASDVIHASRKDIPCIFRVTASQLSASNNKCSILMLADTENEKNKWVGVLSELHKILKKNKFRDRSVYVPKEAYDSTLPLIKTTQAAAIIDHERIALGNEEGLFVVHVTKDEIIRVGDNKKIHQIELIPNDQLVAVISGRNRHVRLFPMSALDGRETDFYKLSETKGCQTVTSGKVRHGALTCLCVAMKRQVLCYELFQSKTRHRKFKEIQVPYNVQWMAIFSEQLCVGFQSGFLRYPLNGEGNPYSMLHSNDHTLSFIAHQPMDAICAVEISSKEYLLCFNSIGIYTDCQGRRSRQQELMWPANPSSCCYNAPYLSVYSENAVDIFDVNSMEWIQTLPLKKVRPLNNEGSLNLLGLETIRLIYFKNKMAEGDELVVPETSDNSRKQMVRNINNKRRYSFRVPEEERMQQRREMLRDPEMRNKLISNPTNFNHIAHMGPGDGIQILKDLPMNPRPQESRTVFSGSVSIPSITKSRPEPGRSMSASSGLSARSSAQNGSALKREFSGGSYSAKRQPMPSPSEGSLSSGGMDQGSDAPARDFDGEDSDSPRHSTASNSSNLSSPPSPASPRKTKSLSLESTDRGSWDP
Structure (SMILES),inhibition [1] [%],inhibition [2] [%],inhibition [3] [%],inhibition [4] [%],inhibition [5] [%],inhibition [6] [%],inhibition [7] [%],inhibition [8] [%],inhibition [9] [%],inhibition [10] [%],inhibition [11] [%],inhibition [12] [%],inhibition [13] [%],inhibition [14] [%],inhibition [15] [%],inhibition [16] [%],inhibition [17] [%],inhibition [18] [%],inhibition [19] [%],inhibition [20] [%]
COc1ccc(-c2cc(-c3c[nH]nc3-c3ccccn3)ccn2)cc1,-0.6,3.02,-0.39,0.6,4.28,4.22,3.45,4.77,2.32,3.73,2.34,2.05,3.35,0.46,2.09,1.41,3.92,4.04,5.03,1.23
CN1CCC(n2cnc(-c3ccc(F)cc3)c2-c2ccnc(Nc3ccccc3)n2)CC1,0.81,10.7,1.12,2.04,1.99,3.4,1.72,3.56,0.19,1.05,3.8,2.92,16.7,19.4,65.2,16.1,51,2.14,2.72,5.68
[O-][S+]1CCN(Cc2ccc(-c3ccc4ncnc(Nc5ccc(OCc6cccc(F)c6)c(Cl)c5)c4c3)o2)CC1,-1.31,-1.3,-0.28,-0.43,3.5,3.71,3.38,4.98,2.86,3.84,4.4,2.27,3.13,1.17,1.29,-0.91,1.67,2.12,4.25,3.03
CNC(=O)c1cc(-c2ccc(F)cc2)cc(-c2ccc(S(=O)(=O)N3CCCC3)cc2)c1N,1.92,0.6,-1.06,-0.2,9.11,8.3,1.23,1.99,0.63,1.47,1.46,0.9,0.32,0.46,1.02,-0.39,0.24,3.68,1.41,2.34
COc1ccc(-c2oc3ncnc(N)c3c2-c2ccc(NC(=O)Nc3cc(C(F)(F)F)ccc3F)cc2)cc1,0.52,6.52,0.63,1.86,5.16,16.1,4.9,24.2,11.7,68.2,1.13,3.34,4.14,0.71,1.62,3.38,6.16,6.58,5.99,1.64
CCCN1CCC(c2ccc(Nc3nc(Nc4cc(F)ccc4C(N)=O)c4cc[nH]c4n3)c(OC)c2)CC1,2.45,30.4,1.71,23.3,2.89,8.65,2.82,12,2.27,7.03,0.96,2.33,3.51,0.66,16.6,0.19,4.9,2.99,9.93,3.12
Nc1ncc(-c2cccc(S(N)(=O)=O)c2)c2scc(-c3ccc(F)c(Cl)c3)c12,-3.16,7.9,0.86,0.71,2.3,0.77,3.08,2.86,1.63,0.72,1.01,3.02,3.59,-0.67,2.74,-0.08,0.9,4.76,6.59,-0.92
c1ccc(COc2ccc(Nc3ncnc4ccc(-c5ccco5)cc34)cc2)cc1,-3.21,-2.24,0.9,-0.9,0.07,-1.17,2.09,1.67,0.5,0.07,0.07,1.25,1.55,-0.04,0.05,-0.86,-0.3,0.37,0.45,0.73
O=S(=O)(CCNCc1ccc(-c2ccc3ncnc(Nc4ccc(OCc5cccc(F)c5)c(Cl)c4)c3c2)o1)c1ccccc1,-4.06,0.31,0.71,-0.02,4.86,4.66,3.43,3.05,1.88,2.98,0.78,2.48,6.82,1.39,2.12,0.95,2.13,4.07,3.1,1.93
CCn1c(-c2nonc2N)nc2ccccc21,1.63,10.9,1.39,10.9,23.3,62.5,7.88,40.4,22.1,70.5,2.81,3.16,18.5,0.44,5.52,12.7,46.5,20.8,67.6,3.92
CCOc1ccc2c(-c3ccnc(Nc4cccc(C(F)(F)F)c4)n3)cnn2n1,-4.67,-1.89,-0.48,-1.84,0.66,-1.09,1.4,-0.01,0.31,-0.17,-2.03,1.32,1.22,0.95,0.74,0.58,0.67,0.98,-0.29,4.45
COc1cc(N2CCN(C(C)C)CC2)ccc1Nc1nc(Nc2ccc(F)cc2C(N)=O)c2cc[nH]c2n1,9.71,20,1.18,16.4,1.85,6.61,1.8,7.26,1.81,5.41,-1.21,7.85,7.44,0.54,6.72,1.83,4.58,1.05,3.09,3.65
COc1ccc(-c2nn3ncccc3c2-c2ccnc(Nc3ccc4c(c3)OCCO4)n2)cc1,-0.27,-2.49,0.2,0,0.41,-0.38,1.07,-0.23,0.77,-0.95,-0.83,0.73,2.32,-1.17,0.51,-1.85,3.69,1.65,2.32,0.61
CCn1cc(-c2ccnc3[nH]ccc23)c(-c2cccc(NC(=O)Nc3ccc(OCc4ccccc4)cc3)c2)n1,-4.2,4.85,-0.78,-0.56,-0.53,-2.01,1.02,0.39,-0.04,-0.6,-1.57,4.08,5.34,1.25,2.76,0.5,1.43,-2.7,1.78,0.3
CCN(CC)S(=O)(=O)c1ccc(OC)c(Nc2ncc(-c3ccccc3)o2)c1,1.92,0.2,-0.21,-0.04,3.03,6.51,0.54,1.06,1.32,0.49,1.9,0.79,1.82,0.46,1.64,1.38,1.74,3.12,0.58,0.29
COc1cc(/C=N/Nc2ncnc3[nH]ncc23)ccc1O,0.11,2.49,0.6,1.83,4.13,13.9,2.93,8.42,3.45,21.4,2.95,1.43,5.96,0.03,3.59,-0.06,4.56,0.97,7.35,2.16
CC1=C(C(=O)Nc2cc(Cl)c3[nH]ncc3c2)C(c2ccc(C(F)(F)F)cc2)CC(=O)N1 (stereo not given),17.2,64.6,23.8,65.5,56.3,81.7,32.4,68.9,8.47,41.7,1.84,21.8,71,0.91,1.52,0.15,2.02,5.7,39.1,3.92
COc1ccc(CNC(=O)c2ccc(-c3cc(-c4nnc(C)o4)ccc3C)cc2)cc1,2.98,6.58,2.16,2.99,9.25,9.58,3.89,4.66,1.64,2.15,1.94,3.14,3.15,0.19,0.76,6.66,9.43,-0.12,4.73,3.1
CCn1c(-c2nonc2N)nc2c(C#CC(C)(C)O)ncc(OC3CCNCC3)c21,8.47,33.8,2.8,22.5,2.46,11.8,3.66,14.9,4.92,26.5,2.52,62.4,89.9,3.68,30.4,41.8,73.2,89.7,99.9,35.1
CCn1c(-c2nonc2N)nc2cnc(Oc3cccc(NC(=O)c4ccc(N(C)C)cc4)c3)cc21,7.29,53.4,17,62.9,60.2,80.5,61.2,79,71.7,90.4,1.22,19.6,70.5,0.56,7.8,16.7,53.6,43.6,88,3.96
COc1cc(Nc2nccc(Nc3ccc4c(C)n[nH]c4c3)n2)cc(OC)c1OC,1.61,-0.15,1.88,1.78,3.58,2.96,1.54,2.58,0.65,1.09,2.76,2.38,14,1.29,10.2,1.4,1.99,3.09,-1.03,3.2
CC(=O)NCc1cccc(C#Cc2cncnc2Nc2ccc(OCc3cccc(F)c3)c(Cl)c2)c1,0.23,-0.33,0.09,1.09,-4.98,-3.7,0.45,4,0.26,0.74,0.04,0.53,0.58,0.2,1.17,-0.24,3.27,1.39,3.4,-0.73
CC(C)COC(=O)c1ccc2c(c1)/C(=C/Nc1ccc(S(N)(=O)=O)cc1)C(=O)N2,3.02,6.98,3.62,12.7,3.88,11.6,5.45,20.9,3,18.1,19.6,6.49,11.8,1.15,7.21,3.19,5.57,-1.68,1.97,-1.87
CN(C)CCOc1ccc(-c2nc(-c3ccncc3)c(-c3ccc4c(c3)CC/C4=N\O)[nH]2)cc1,-0.58,0.77,0.46,0.41,3.39,7.59,2.36,4.48,1.37,1.71,0.77,1.46,4.29,0.58,1.61,1.27,11.9,1.48,3.32,1.85
Clc1ccc(-c2nn3ncccc3c2-c2ccnc(Nc3ccccc3)n2)cc1,-0.06,0.52,0.76,1.28,0.64,2.07,1,2.91,0.57,-0.24,0.53,1.67,2.52,1.23,-0.09,0.65,1.93,-0.59,-0.77,-1.17
Cc1ccc2c(-c3ccnc(Nc4ccccc4)n3)c(-c3ccc(F)cc3)nn2n1,1.01,7.71,1.04,1.94,3.46,3.65,0.97,3.78,1.87,3.16,2.18,1.83,4.25,1.15,11.3,1.13,6.49,0.7,1.97,2.27
